Inconclusive results are not listed. A call without a number means that no potency is given here. Active and inactive are the calls of the source. The call rests on the fitted dose curve.
Test: p53 small molecule agonists, cell-based qHTS assay: qHTS cell viability counter screen (AID 1963581); further: nearly all actives have a fitted effect of over 45% in size
Details: p53RE-bla HCT-116 viability, ATP luminescence, 16 h; series mostly up to 66 µM
Description: National Center for Advancing Translational Sciences [NCATS]
Division of Preclinical Innovation [DPI]
U.S. Environmental Protection Agency [EPA]
National Institutes of Environmental Health Sciences [NIEHS]
National Toxicology Program [NTP]
U.S. Food and Drug Administration [FDA]
p53, a tumor suppressor protein, is activated following cellular insult, including DNA damage and other cellular stresses. The activation of p53 regulates cell fate by inducing DNA repair, cell cycle arrest, apoptosis, or cellular senescence. The activation of p53, therefore, is a good indicator of DNA damage and other cellular stresses. The CellSensor p53RE-bla HCT-116 cell line (Invitrogen) contains a stably integrated beta-lactamase reporter gene under control of the p53 response elements. The activation of the reporter gene under culture conditions can be detected by fluorescence intensity. This cell line was used to screen the Tox21 compound library in a 1536-well plate format and to identify agonists that activate the p53 signaling pathway. The cytotoxicity of the Tox21 compound library against the p53 RE-bla HCT-116 cell line was tested in parallel by measuring the intra cellular ATP content in the same wells.
Tox21 Assay Protocol Summary:
The p53RE-bla cells were dispensed at 4,000 cells/5 ul/well in 1536-well black wall/clear bottom plates using a Multidrop dispenser. After the assay plates were incubated at a 37 C/5% CO2 incubator for 5 hours, 23 nL of compounds dissolved in DMSO, positive controls or DMSO only was transferred to the assay plate by a pin tool. The plates were incubated at 37 C for 16 hours. After 1 uL of LiveBLAzerTM B/G FRET substrate was added using a Flying Reagent Dispenser, the plates were incubated at room temperature for 2 hours, and fluorescence intensity was measured by an Envision plate reader. For cell viability readout that measures cytotoxicity, 4 ul/well of CellTiter-Glo reagent was added into the assay plates using a Flying Reagent Dispenser. After 30 min incubation at room temperature, the luminescence intensity in the plates was measured using a ViewLux plate reader.

| Structure (SMILES) | Potency |
| --- | --- |
| CCc1cnc(C(=O)O)c(C(=O)O)c1 | inactive |
| O=C1Cc2cc(Cl)ccc2N1 | inactive |
| C1CCC(SSC2CCCCC2)CC1 | inactive |
| COC(=O)c1cc(Cl)ccc1OC | inactive |
| CCCOCCO | inactive |
| CC1=NN(c2ccc(S(=O)(=O)O)cc2)C(=O)C1 | inactive |
| CCOC(=O)[C@H](CCc1ccccc1)N[C@@H](C)C(=O)N1C(=O)N(C)C[C@H]1C(=O)O | inactive |
| CCCCOCCOCCOCCO | inactive |
| O=C1OC2(c3ccccc31)c1cc(Br)c(O)c(Br)c1Oc1c2cc(Br)c(O)c1Br | inactive |
| COc1ccc(N)c(OC)c1 | inactive |
| ON(Cc1ccccc1)Cc1ccccc1 | inactive |
| O=Cc1ccc(F)cc1 | inactive |
| CCCCCC1CCC(=O)O1 (stereo not given) | inactive |
| Nc1ccc(NCCO)c([N+](=O)[O-])c1 | inactive |
| COc1cc(C=O)ccc1OC(=O)C(C)C | inactive |
| C=C(C)C(=O)OC(C)C | inactive |
| CCC1CCCCC1 | inactive |
| CCC(C)(C)C1CCC(OC)CC1 (stereo not given) | inactive |
| CC1(C)[C@@H]2CC[C@@]1(C)[C@H](O)C2 | inactive |
| CCN(CC)CCN | inactive |

| Structure (SMILES) | Potency |
| --- | --- |
| CC(=O)OCCOCCOCCOC(C)=O | inactive |
| CCn1cc(C(=O)O)c(=O)c2cc3c(cc21)OCO3 | inactive |
| CCCCCCCC/C=C\CCCCCCCC(N)=O | inactive |
| Cc1oc(C)c(C(=O)Nc2ccccc2)c1C | inactive |
| Oc1ccc2cc(SSc3ccc4cc(O)ccc4c3)ccc2c1 | inactive |
| CC(=O)N(CC(O)CO)c1c(I)c(C(=O)NCC(O)CO)c(I)c(C(=O)NCC(O)CO)c1I (stereo not given) | inactive |
| O=C(O)CONC(=O)c1ccccc1 | inactive |
| CCC(CO)CO | inactive |
| CCCCCCOCCOCCO | inactive |
| NCCNCCO | inactive |
| COc1ccc(Cl)cc1C | inactive |
| CC[C@@H]1C[C@H](N(Cc2cc(C(F)(F)F)cc(C(F)(F)F)c2)C(C)=O)c2cc(C(F)(F)F)ccc2N1C(=O)OC(C)C | inactive |
| COc1ccc2cccc(CCNC(C)=O)c2c1 | inactive |
| CN/C(=C\[N+](=O)[O-])NCCSCc1ccc(CN(C)C)o1 | inactive |
| O=C(O)c1cc(N=Nc2ccc(S(=O)(=O)Nc3ccccn3)cc2)ccc1O | inactive |
| CCC(=O)OC(C)(C)C1CC=C(C)CC1 (stereo not given) | inactive |
| C1CSCCS1 | inactive |
| CN1[C@@H]2CC[C@H]1CC(NC(=O)n1c(=O)[nH]c3ccccc31)C2 (stereo not given in full) | inactive |
| CCCc1ccccc1 | inactive |
| CSc1ccc(C(=O)c2[nH]c(=O)[nH]c2C)cc1 | inactive |
